“And” between values parts separate entries of the source, which are not always exact repeats. Equal values may be shown once. This is part of a sample that, as a whole, favours compounds with a hit. Of some 83,000 tested, about 20% had one in any assay.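 In brief: 96-well plates, 48 h treatment, single concentration, percent growth endpoint.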 The source made the active and inactive calls. How the source made its calls: active means growth percent below 10; inactive means the rest.
Experiments:
Test in all cases: NCI-60 one-dose screen, 48 h (100 = growth as untreated, 0 = no growth, -100 = all killed)
Conditions in all cases: 10 µM unless noted
T-47D breast = test system: T-47D breast
BT-549 breast = test system: BT-549 breast
MDA-MB-435 melanoma = test system: MDA-MB-435 melanoma
SW-620 colon = test system: SW-620 colon
MCF7 breast = test system: MCF7 breast
KM12 colon = test system: KM12 colon
HCC-2998 colon = test system: HCC-2998 colon
HCT-116 colon = test system: HCT-116 colon

Measured: growth

NCCCCCC(=O)O
inactive: T-47D breast 101% [middle of 4 runs] | BT-549 breast 98.5% and 107% and 112% | MDA-MB-435 melanoma 105% [middle of 4 runs] | SW-620 colon 109% and 98.2% and 107% | MCF7 breast 105% [middle of 4 runs] | KM12 colon 114% [middle of 4 runs]

Cc1nc(Nc2ccc(Cl)cc2)c2cnn(-c3ccccc3)c2n1
inactive: T-47D breast 101% | BT-549 breast 102% | MDA-MB-435 melanoma 94.7% | SW-620 colon 98.4% | MCF7 breast 88.2% | HCC-2998 colon 105% | KM12 colon 106%

COc1ccc([N+](=O)[O-])cc1OC
inactive: T-47D breast 103% and 102% | BT-549 breast 110% | MDA-MB-435 melanoma 109% and 107% | SW-620 colon 91.8% and 110% | MCF7 breast 87.5% and 96.7% | HCC-2998 colon 105% | KM12 colon 109% and 120%

CCNC1=CC(=O)c2ncccc2C1=O
inactive: T-47D breast 86.1% | SW-620 colon 13.8% | HCC-2998 colon 29.8% | KM12 colon 48.2%
active: BT-549 breast -27.8% | MDA-MB-435 melanoma -91.7% | MCF7 breast -13.2%

c1ccc2c[n+](Cc3ccc4ccccc4n3)ccc2c1
inactive: T-47D breast 62.6% | BT-549 breast 47.2% | MDA-MB-435 melanoma 90.3% | SW-620 colon 87.5% | HCT-116 colon 59.3% | HCC-2998 colon 71.7%

O=C(O)C#Cc1ccc(Cl)cc1
inactive: T-47D breast 90.7% | BT-549 breast 99.9% | MDA-MB-435 melanoma 106% | SW-620 colon 96.8% | MCF7 breast 98.8% | HCC-2998 colon 108% | KM12 colon 104%

CCN(CC)Cc1cc2[nH]c3c4ccc(Cl)cc4ncc3c2cc1OC
1.09% (active) and 44% (inactive): MDA-MB-435 melanoma
4.64% (active) and 25.5% (inactive): SW-620 colon
2.32% (active) and 42.7% (inactive): KM12 colon
inactive: T-47D breast 99.2% and 94.2% | BT-549 breast 75.1% and 82.2% | MCF7 breast 16.5% and 64.2% | HCC-2998 colon 83.6% and 101%

O=C1C=CC(n2cc(F)c(=O)[nH]c2=O)O1 (stereo unspecified)
inactive: T-47D breast 65.5% | BT-549 breast 43% | MDA-MB-435 melanoma 46.4% | SW-620 colon 79.7% | MCF7 breast 30.1% | HCT-116 colon 40% | HCC-2998 colon 22.3% | KM12 colon 51.6%

CC(=O)Oc1cc(C)c(OC(C)=O)c(C)c1C
inactive: T-47D breast 82.2% | BT-549 breast 117% | MDA-MB-435 melanoma 105% | SW-620 colon 105% | MCF7 breast 91.3% | HCC-2998 colon 105% | KM12 colon 101%

Cc1ccc(S(=O)(=O)n2ccnc2)cc1
inactive: T-47D breast 96.8% | BT-549 breast 122% | MDA-MB-435 melanoma 108% | SW-620 colon 109% | MCF7 breast 99% | HCC-2998 colon 102%

CCOC(C)=N
inactive: T-47D breast 103% | BT-549 breast 108% | MDA-MB-435 melanoma 118% | SW-620 colon 107% | MCF7 breast 104% | HCC-2998 colon 103% | KM12 colon 111%

COc1cc2c(cc1O)C(=O)CCCC2
inactive: T-47D breast 94.8% | BT-549 breast 78% | MDA-MB-435 melanoma 99.2% | SW-620 colon 92.9% | MCF7 breast 91.2% | HCC-2998 colon 74.7% | KM12 colon 89%

COc1ccc(/C=C/C(=O)O)cc1OC
inactive: T-47D breast 107% and 106% | BT-549 breast 107% and 111% | MDA-MB-435 melanoma 109% and 112% | SW-620 colon 103% and 102% | MCF7 breast 97.9% and 102% | HCC-2998 colon 119% and 102% | KM12 colon 109%

Cc1ccc([N+](=O)[O-])cc1Br
inactive: T-47D breast 89.1% | BT-549 breast 110% | MDA-MB-435 melanoma 85.6% | SW-620 colon 91.8% | MCF7 breast 97.6% | HCC-2998 colon 117% | KM12 colon 103%

CN(C)C(=S)N(C)C
inactive: T-47D breast 98.5% | BT-549 breast 107% | MDA-MB-435 melanoma 112% | SW-620 colon 107% | MCF7 breast 107% | HCC-2998 colon 103% | KM12 colon 109%

CCCC(=O)Oc1ccc(CC)cc1
inactive: T-47D breast 90.9% | BT-549 breast 107% | MDA-MB-435 melanoma 107% | SW-620 colon 111% | MCF7 breast 92.4% | HCC-2998 colon 102% | KM12 colon 102%

NC(=O)Cc1nc(O)cc(=O)[nH]1
inactive: T-47D breast 88.5% | BT-549 breast 109% | MDA-MB-435 melanoma 106% | SW-620 colon 104% | MCF7 breast 95.5% | HCC-2998 colon 100% | KM12 colon 106%

C(#CCN1CCOCC1)CCCN1CCOCC1
inactive: T-47D breast 105% and 101% | BT-549 breast 99.5% and 53.3% | MDA-MB-435 melanoma 102% and 101% | SW-620 colon 109% and 106% | MCF7 breast 91.9% and 99.5% | HCC-2998 colon 99.6% and 98.9% | KM12 colon 105% and 106%

O=C1c2ccccc2C(c2ccccc2)C1c1ccccc1 (stereo unspecified)
inactive: T-47D breast 82.9% | BT-549 breast 131% | MDA-MB-435 melanoma 95.9% | SW-620 colon 90.1% | MCF7 breast 69.3% | HCC-2998 colon 95.4% | KM12 colon 95.1%

Cc1cc2nc3ccc(=[N+](C)C)cc-3sc2cc1N
inactive: BT-549 breast 48.9% and 50.4% | HCC-2998 colon 18.8%
active: T-47D breast -25.1% and 1.21% | MDA-MB-435 melanoma -68.9% and -41.4% | SW-620 colon -19.7% and -9.28% | MCF7 breast -3.34% and -28.7% | KM12 colon 5.96% and -2.21%

COc1cc(C2c3cc4c(cc3C(OC(=O)C[n+]3ccccc3)C3COC(=O)C23)OCO4)cc(OC)c1OC (stereo unspecified)
inactive: T-47D breast 94.8% | BT-549 breast 19.8% | SW-620 colon 21.3% | HCC-2998 colon 13.3%
active: MDA-MB-435 melanoma -8.6% | MCF7 breast 9.23% | KM12 colon -8.66%

O=C(/C=C/C=C/c1ccc2c(c1)OCO2)N1CCCCC1
inactive: T-47D breast 90.8% and 103% | BT-549 breast 108% | MDA-MB-435 melanoma 98.9% and 104% | SW-620 colon 106% and 101% | MCF7 breast 101% and 82.8% | HCC-2998 colon 102% and 130% | KM12 colon 98.2% and 95%

CC(C)(C(=O)c1cccnc1)c1cccnc1
inactive: T-47D breast 96.2% and 111% | BT-549 breast 103% and 136% | MDA-MB-435 melanoma 98.6% and 122% | SW-620 colon 105% and 106% | MCF7 breast 102% and 93.8% | HCC-2998 colon 102% | KM12 colon 101% and 113%

CC(=O)/C(N=Nc1ccc(S(=O)(=O)c2ccc(N=N/C(C(C)=O)=C(/C)O)cc2)cc1)=C(\C)O
inactive: T-47D breast 113% | MDA-MB-435 melanoma 118% | SW-620 colon 99.4% | MCF7 breast 96.1% | HCT-116 colon 93.2% | HCC-2998 colon 96.4%

COC(=O)c1nc(N)nc(C(=O)OC)c1C(=O)c1cccc2ccccc12
inactive: T-47D breast 109% | BT-549 breast 133% | MDA-MB-435 melanoma 108% | SW-620 colon 118% | HCT-116 colon 111% | HCC-2998 colon 106% | KM12 colon 110%

Nc1[nH][nH]c(=O)c1N=Nc1ccccc1
inactive: T-47D breast 113% and 102% | BT-549 breast 101% and 133% | MDA-MB-435 melanoma 103% and 99.7% | SW-620 colon 97.5% and 114% | HCC-2998 colon 97.9% and 104% | KM12 colon 105% and 106%

CN(C)CC(CN(C)C)C(O)c1ccccc1 (stereo unspecified)
inactive: T-47D breast 95.2% | BT-549 breast 101% | MDA-MB-435 melanoma 112% | SW-620 colon 111% | HCT-116 colon 101% | HCC-2998 colon 111% | KM12 colon 102%

CCCCCCC(C)CC1=C(O)c2ccccc2C(=O)C1=O (stereo unspecified)
inactive: T-47D breast 72.9% | BT-549 breast 49% | MDA-MB-435 melanoma 42.7% | SW-620 colon 35.4% | HCT-116 colon 23.6% | HCC-2998 colon 54.9% | KM12 colon 41.2%

COc1ccc(CCl)c(C)c1OC
inactive: T-47D breast 102% | BT-549 breast 105% | MDA-MB-435 melanoma 108% | SW-620 colon 101% | HCT-116 colon 99.6% | HCC-2998 colon 100% | KM12 colon 101%

ON=C(C1CCCCC1)C1CCCCC1
inactive: T-47D breast 87.3% | BT-549 breast 108% | MDA-MB-435 melanoma 103% | SW-620 colon 102% | HCT-116 colon 100% | HCC-2998 colon 109% | KM12 colon 95.5%

Reference: PubChem BioAssay (NCI)
